Consider 55 compounds from PubChem BioAssay AID540253 (National Center for Advancing Translational Sciences (NCATS), 2011).

About 240 (0.071%) of roughly 340,000 compounds were called active. Where a call stands in place of a potency, no number is given. Calls come from the whole dose curve. The sample as a whole holds a higher share of actives than the screen did.
Potency is the fitted concentration of half-maximal effect.

This experiment concerns the target Snurportin-1 (Homo sapiens) + GTP-binding nuclear protein Ran (Homo sapiens) + Importin subunit beta-1 (Homo sapiens) (UniProt O95149+P62826+Q14974). The experiment can be described thus: qHTS Assay for Inhibitors of RanGTP induced Rango (Ran-regulated importin-beta cargo) - Importin beta complex dissociation. Note: nearly all actives have a fitted effect of over 45% in size. As to conditions: Biochemical FRET Rango-importin beta; series mostly up to 46.1 µM. From the text: NIH Molecular Libraries Probe Production Centers Network [MLPCN] NIH Chemical Genomics Center [NCGC] MLPCN Grant: R03 MH090808-01A1 Assay Submitter (PI): Petr Kalab NCGC Assay Overview: The small GTPase Ran regulates transport of macromolecules between the nucleus and the cytoplasm (nuclear transport) and has important functions in mitotic spindle assembly, nuclear envelope (NE) formation and nuclear pore complex (NPC) assembly. RanGTP gradient is thought to promote spindle assembly by providing a spatial clue to microtubule nucleation and Aurora A activation. Because the localized release and binding of importin alpha cargos relays this spatial clue to SAFs, inhibitors of the Rango - importin beta complex can then be used in further understanding their role in cell cycle specifically in mitosis progression. […] Activation of Aurora A has been linked to different types of cancer and a number of Aurora kinase inhibitors are being developed as potential canter therapeutics; therefore, identified inhibitors of this complex could be developed into potential anti-mitotic probes for cancer treatment. Purified recombinant proteins Rango - importin beta and RanGTP-RCC1 stock premixes were provided by the assay submitter. The assay used a fluorescence resonance energy transfer (FRET) Rango biosensor that contains the IBB of human snurportin 1 flanked by yellow fluorescent protein (EYFP) at the amino terminus and cerulean CFP10 at the carboxy terminus. […] RanGTP binding to the complex (in the presence of RCC1) releases the Rango from the complex. The flexibility of the IBB in the freed Rango allows the donor - acceptor fluorophores to interact, resulting in a high FRET signal. Inhibitors will therefore be identified based on the ability to interfere with the FRET signal increase. DMSO treated and no RanGTP-RCC1 (buffer only) wells were used as negative and positive controls respectively. FRET readings were obtained at two time points. FRET reading prior to importin beta addition (pre-read) were used flag potential compound interference; FRET reading after importin beta addition (post-read) were used to identify inhibitors.
NCGC Assay Protocol Summary: Two and a half uL/well of Rango- importin beta premix solution (0.1 uM Rango, 0.25 uM importin beta, 1x PBS, 1mM DTT, 0.02% Tween-20, 0.1% BSA final concentrations) was dispensed into 1536-well assay plates (Greiner, solid black medium-binding plates) with Aurora Discovery BioRAPTR Flying Reagent Dispenser (FRD; Beckton-Dickenson). Compound solution (23 nL) was transferred to the assay plate using Kalypsys pin tool equipped with a 1536-pin tool and incubated at room temperature for 5 min followed by a FRET pre-read using the PerkinElmer Envision plate reader. Two and a half uL/well of RanGTP-RCC1 premix solution (0.6 uM Ran, 2mM GTP, 0.2 uM RCC1, 1x PBS, 1mM DTT, 0.02% Tween-20, 0.1% BSA final concentrations) were then added and incubated at room temperature giving a final reaction volume of 5uL. After 45min FRET post-read was obtained via the Envision plate reader using the same optics and settings as the pre-read (CFP/YFP optimized dual optical module D450/D505; excitation mirror CFP 430/24 nm; and emission filters CFP 486/10 nm and YFP 530/10 nm).
(Quantitative high-throughput screening tests each substance at several concentrations.)
Consider `S=C(Nc1ccccc1)Nc1ccc2ccccc2c1`, for which the Potency entry is “inactive”.
Next, `CCc1c(Nc2ccccc2Cl)nc(N)[nH]c1=O`: “inactive”; `C[C@]12CCC(=O)C=C1C=CC1C2CC[C@@]2(C)C1CC[C@@]21CCC(=O)O1` (stereo not given in full): “inactive”; `CCOC(=O)C1=NN(c2ccc(Cl)cc2)/C(=C/C2=NCCc3cc(OC)c(OC)cc32)S1`: “inactive”.
The value for `O=[N+]([O-])c1cc2ccccc2nc1-c1ccccc1` was “inactive”; that for `Cc1cc([N+](=O)[O-])c(=O)[nH]c1C` was “inactive”; that for `NC(CSC1(c2ccccc2)c2ccccc2-c2ccccc21)C(=O)O` (stereo not given) was “inactive”.
Consider `c1ccc(C(=NNc2nc3ccccc3s2)c2ccccn2)cc1`, for which the Potency result is “inactive”.
The value for `NN=C(NN=Cc1ccccc1)c1ccccc1` was “inactive”.
The value for `O=C(c1ccc2c(c1)C(=O)N(Cc1ccncc1)C2=O)N1CCN(S(=O)(=O)c2ccc(OC(F)(F)F)cc2)CC1` was “inactive”; that for `Oc1cccc(CCc2ccccn2)c1` was “inactive”; that for `CC(=NNC(=O)c1ccncc1)c1ccc(Cl)c(Cl)c1` was “inactive”.
As for `O=C(NN=CC=Cc1ccccc1)C(O)C(O)C(=O)NN=CC=Cc1ccccc1` (stereo not given), the Potency result was “inactive”.
Next, `O=C1C(Cl)=C(Oc2ccccc2)C(=O)c2ccccc21`: “inactive”.
Next, `O=C1C2C3C=CC(C3)C2C(=O)N1c1ncc([N+](=O)[O-])s1` (stereo not given): “inactive”; `COc1ccc(NC(=O)/C(N=Nc2cccc(S(=O)(=O)Nc3ccc(SC(F)F)cc3)c2)=C(\C)O)cc1`: “inactive”.
Next, `O=C(CN1C(=O)/C(=C\c2ccc(C(F)(F)F)cc2)Sc2ccccc21)NCc1ccco1`: 11.6 µM [inconclusive] (active); `C=CCOC(=O)N1CCC2CC1c1cc(-c3ccc(OC)cc3)ccc12` (stereo not given): “inactive”.
On to `O=C(CCC(=O)N1CCN(S(=O)(=O)c2ccc(Cl)cc2)CC1)NCc1cccc(C(F)(F)F)c1`, for which the Potency entry was “inactive”.
As to `Oc1c(CN2CCOCC2)ccc(CN2CCOCC2)c1O`, the Potency result was “inactive”.
Next, `CCCCC(=O)NC(c1ccc(OC)c(OC)c1)c1ccc2cccnc2c1O` (stereo not given): “inactive”; `CC1=CC(=NNS(=O)(=O)c2ccc([N+](=O)[O-])cc2)CC(C)(C)C1`: “inactive”.
As to `CC(=O)OC1CCC2C3CCC4=C(CC(F)C(=O)C4)C3CCC12C` (stereo not given), the Potency result is “inactive”.
Next, `CCCCN1CC(CO)Oc2cccc(F)c2S1(=O)=O` (stereo not given): “inactive”; `CCOc1ccc(S(=O)(=O)N2CCN(C(=O)c3oc4ccccc4c3C)CC2)cc1`: “inactive”.
Next, `O=c1[nH]c(=S)[nH]c(O)c1/C=C1\C=Nc2ccccc21`: “inactive”; `CCCCN=C1N/C(=C\c2ccco2)C(=O)N1c1ccccc1`: 14.6 µM [inconclusive] (active); `COCCNc1nc2nonc2nc1N1CCCC1c1nccs1` (stereo not given): 18.4 µM [inconclusive] (active).
The value for `O=C(Cc1ccc(Cl)cc1)c1ccccc1` was “inactive”.
Regarding `Cc1ccc(S(=O)(=O)N2CCN(C(=O)COC(=O)/C=C/c3cccc(Cl)c3)CC2)c(C)c1`, the Potency entry was “inactive”.
The value for `CCN(CC(=O)Nc1c(F)cccc1F)C(=O)Cc1cccs1` was “inactive”; that for `Cc1[nH]c(N)nc(=S)c1CCCNc1ccccc1` was “inactive”; that for `C=C(C)CNC(=S)Nc1ccc(S(=O)(=O)Nc2cnc3ccccc3n2)cc1` was “inactive”.
Next, `Cn1c(-c2ccc(C(=O)c3ccccc3)s2)nc2ccccc21`: 8.2 µM [inconclusive] (active); `COc1cc(O)c2c(=O)c3c(O)c(O)ccc3oc2c1OC`: “inactive”; `COc1ccc(C(CNC(=O)c2cccc(S(=O)(=O)Nc3ccc(Br)cc3)c2)N(C)C)cc1` (stereo not given): “inactive”.
Next, `C#CCOCCOCCOCCNc1nc(N2CCOCC2)nc(N2CCN(C(=O)[C@H](Cc3ccc(O)cc3)n3cc(CCO)nn3)CC2)n1`: “inactive”.
Take `O=c1nc(NO)ccn1C1CCCO1` (stereo not given): the Potency entry was “inactive”.
The value for `O=C(Nc1c(Br)cc2c(c1Br)Cc1ccccc1-2)C(F)(F)F` was “inactive”.
Next, `O=C(O)C(c1cccs1)C1(O)CCCCC1` (stereo not given): “inactive”; `COc1ccc(-c2ccc3c(c2)[C@@H]2C[C@H](N(C)S(=O)(=O)c4ccccc4)[C@H]([C@H](C)O)C(=O)N2CC3)cc1`: “inactive”.
The value for `Cc1ccccc1N1CCN(C(=O)c2cccnc2)CC1` was “inactive”; that for `CCNC(=S)NCC` was “inactive”.
Turning to `NC(=O)C1CCN(C(=O)c2cc(S(=O)(=O)N3CCN(c4ccccc4)CC3)ccc2Cl)CC1`, the Potency entry is “inactive”.
The value for `CN1C(c2ccc(F)cc2)=CS/C1=C(/C#N)c1nnc2n1-c1ccccc1SC2` was “inactive”.
Consider `Cn1c(NC(=O)c2ccccc2)nc2ccccc21`, for which the Potency result was “inactive”.
Next, `O=c1[nH]c2c(c(=O)n1-c1ccccc1)CCO2`: “inactive”; `O=C(/C=C/Nc1ccc(S(=O)(=O)Nc2cnc3ccccc3n2)cc1)c1cccnc1`: 3.26 µM [inconclusive] (active).
The value for `C/C(=N\Nc1ccc(Cl)nn1)c1ccccc1O` was “inactive”; that for `Nc1ccc2[nH]c(=S)sc2c1` was “inactive”; that for `COCCN(C(=O)C(C)N1C(=O)c2ccccc2C1=O)c1c(N)n(CC(C)C)c(=O)[nH]c1=O` (stereo not given) was “inactive”.
Regarding `O=C(NN=Cc1ccccc1)c1ccccc1`, the Potency entry was “inactive”.
With `Cc1cccc(C2c3c(n(C)c(=O)n(C)c3=O)N=C3c4ccccc4C(=O)C32)c1` (stereo not given), the Potency result was “inactive”.
Next, `C(#CCN1CCOCC1)CCCN1CCOCC1`: “inactive”; `CN(O)C(=S)c1ccccc1`: “inactive”.
